Screens (PubChem)
Compounds with a hit are over-represented: about 10% of the library has one in this group of screens.
RORg inh – inhibitors of mouse ROR gamma transcriptional activity; P51450; Drosophila S2 Gal4-RORgamma UAS-luciferase reporter, 20 h; Potency, µM (highest dose often 53.6 µM), hits mostly inhibitors; 310,000 tested, 5.4% active; AID 2551; further: nearly all actives have a fitted effect of over 60% in size
Target sequence (P51450 whole entry, looked up, the tested form may be a part): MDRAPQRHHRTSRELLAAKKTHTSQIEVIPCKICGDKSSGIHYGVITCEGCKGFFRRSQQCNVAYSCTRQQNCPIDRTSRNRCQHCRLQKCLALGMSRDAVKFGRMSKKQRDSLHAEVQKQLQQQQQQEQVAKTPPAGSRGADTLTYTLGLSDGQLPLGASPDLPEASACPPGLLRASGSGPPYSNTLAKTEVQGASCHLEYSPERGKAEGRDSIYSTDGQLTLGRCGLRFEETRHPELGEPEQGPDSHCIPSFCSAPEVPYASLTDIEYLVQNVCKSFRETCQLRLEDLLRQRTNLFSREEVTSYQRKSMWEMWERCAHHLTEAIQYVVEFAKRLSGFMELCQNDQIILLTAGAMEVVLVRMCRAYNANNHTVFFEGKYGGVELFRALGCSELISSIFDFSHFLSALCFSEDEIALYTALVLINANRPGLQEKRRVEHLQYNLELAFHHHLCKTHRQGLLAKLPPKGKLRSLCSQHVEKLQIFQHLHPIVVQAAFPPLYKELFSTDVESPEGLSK
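Stably transfected Drosophila Schneider cells are the test system, with ROR gamma fused to Gal4 and luciferase under UAS control; luminescence is read after 20 hr of 700 uM copper sulfate induction at ambient temperature.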
KB-3-1 cytotox – KB-3-1 parental cell cytotoxicity. AID 1347075. Potency, µM (highest dose often 46.1 µM), most hits filed as cytotoxic. 400,000 tested, 1.4% active. KB-3-1 viability, CellTiter-Glo ATP luminescence, 72 h; further: nearly all actives have a fitted effect of over 60% in size
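Here the drug-naive KB-3-1 line serves as comparator for MDR sub-line selectivity; cells received compound titrations, 72 h at 37 °C, then CellTiter-Glo readout.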
SW480 rereplic – DNA re-replication induction in SW480 cells | SW480 DNA re-replication, Hoechst DNA content imaging, 48 h | Potency, µM (series often up to 46.1 µM), hits mostly activators | 340,000 tested, 1.8% active | AID 624297; further: nearly all actives have a fitted effect of over 55% in size
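Cells (250 per well) received 23 nL compound or DMSO by pin tool and were kept 48 hr at 37 C, 5% CO2. Nuclei were then stained with Hoechst for 40 min and scanned for DNA content.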
KB-V1 MDR tox – KB-V1 MDR subline cytotoxicity. KB-V1 MDR cells viability, CellTiter-Glo, 72 h. 400,000 tested, 3.4% active. Potency, µM (highest dose often 46.1 µM), hits mostly cytotoxic; further: nearly all actives have a fitted effect of over 60% in size
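Drug-selected KB-V1 cells, grown in DMEM lacking phenol red with 10% FBS, receive compound titrations; after three days at 37 degrees C, surviving cell ATP is quantified by CellTiter-Glo luminescence and responses normalized and curve-fitted.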
VP16 counter – inhibits Gal4-VP16 luciferase reporter, ROR gamma counter-screen; Drosophila S2 Gal4-VP16 UAS-luciferase, luminescence, 20 h; Potency, µM (highest dose often 53.6 µM), most hits filed as inhibitors; 310,000 tested, 3.5% active;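 further: Gal4-VP16 expression switched on by copper sulfate through the metallothionein promoter; nearly all actives have a fitted effect of over 50% in size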
MCF10A rereplic – DNA re-replication induction in MCF 10a cells; 350,000 tested, 2.9% active; MCF 10A DNA re-replication, Hoechst nuclear intensity, 48 h; Potency, µM (highest dose often 46.1 µM), most hits filed as activators; AID 624296; further: nearly all actives have a fitted effect of over 50% in size
Of the large screens only hits and unclear results are named; the others gave an inactive call. The call rests on the fitted dose curve; in most records, active means well fitted curve in the direction sought with a large enough effect; inconclusive means small, poorly fitted or top-dose-only effect, or another doubt; inactive means no such curve, though single readings can be large; an effect the other way counts as inactive or inconclusive.

OC[C@@H]1CN(Cc2cccc(C(F)(F)F)c2)C[C@H](n2cnc3c(NCc4ccco4)ncnc32)O1	none (no result: RORg inh, SW480 rereplic, VP16 counter, MCF10A rereplic)
O=C(Nc1ccccc1)c1cn2ccccc2n1	RORg inh inconclusive, KB-3-1 cytotox inconclusive, VP16 counter 2.8µM
COc1cccc(/C=N/n2c(COc3ccccc3)n[nH]c2=S)c1OC	RORg inh 20µM, VP16 counter inconclusive
O=C(CN1CCOCC1)Nc1ccc(Br)cn1	SW480 rereplic 21µM, MCF10A rereplic inconclusive
CC(C)(C)c1ccc(C(=O)Nc2cccc3c(=O)[nH][nH]c(=O)c23)cc1	RORg inh inconclusive, KB-3-1 cytotox inconclusive, SW480 rereplic inconclusive, VP16 counter 3.5µM, MCF10A rereplic inconclusive
COC(=O)c1nc(NC(=S)NC(=O)c2cccs2)sc1C	RORg inh 4µM, VP16 counter 4.5µM
O=S(=O)(Nc1ccc2c(c1)OCO2)c1ccc(Br)s1	RORg inh inconclusive, SW480 rereplic inconclusive, MCF10A rereplic 18µM
C/C(=N\NC(=O)c1ccc([N+](=O)[O-])c(C)c1)c1ccccc1Cl	RORg inh 7.9µM, KB-V1 MDR tox inconclusive, VP16 counter inconclusive
CCCCC(=O)NC(=S)Nc1cccc(NC(=O)c2ccco2)c1	RORg inh inconclusive, VP16 counter 16µM
COC(=O)/C=C/S(=O)(=O)c1ccc(NC(C)=O)cc1	RORg inh 5µM, VP16 counter 5µM
COc1ccc2nc(NC(=O)C3CCCN(S(=O)(=O)c4cccs4)C3)sc2c1 (centres undefined)	none
Cc1c(Cl)cccc1NC(=O)Nc1ccccc1C(N)=O	SW480 rereplic inconclusive
COc1ccc(CNC(=O)C(=O)Nc2c3c(nn2-c2ccccc2)CSC3)cc1	KB-3-1 cytotox inconclusive (no result: RORg inh, SW480 rereplic, VP16 counter, MCF10A rereplic)
CCCCNC(=O)C1(C)CCCCN1C(=O)c1ccc(OC)c(C(F)(F)F)c1 (centres undefined)	none (no result: RORg inh, SW480 rereplic, VP16 counter, MCF10A rereplic)
CCN(CC)c1ccc(/C=N/N2CC(=O)NC2=S)cc1	SW480 rereplic inconclusive, MCF10A rereplic inconclusive (no result: RORg inh, VP16 counter)
O=C1S/C(=C/c2ccc(N3CCOCC3)o2)C(=O)N1Cc1ccc(F)cc1	none
CCOC(=O)N/N=C/c1cn(Cc2ccc(Cl)cc2)c2ccccc12	KB-3-1 cytotox inconclusive, KB-V1 MDR tox inconclusive, VP16 counter inconclusive
CC1CC(=O)N(CC(=O)NCc2ccc3c(c2)OCO3)c2ccccc2S1 (centres undefined)	KB-V1 MDR tox 20.6µM
COc1ccc(NC(=O)C2CCN(S(=O)(=O)c3c(C)noc3C)CC2)cc1	none
CC(C)(C)C1CCc2c(sc(NC(=O)c3cc(C4CC4)on3)c2C#N)C1 (centres undefined)	RORg inh 5.6µM, VP16 counter inconclusive
O=C(COC(=O)Cn1cnc2ccccc21)Nc1cc2c(cc1Cl)C(=O)c1ccccc1C2=O	RORg inh 2.8µM, VP16 counter inconclusive, MCF10A rereplic inconclusive
CCCCCCC1CC(=O)NC(=S)N1 (centres undefined)	RORg inh 8.91µM, VP16 counter inconclusive
Cc1noc(C)c1S(=O)(=O)N1CCC(C(=O)Nc2ccc(OC(F)(F)F)cc2)CC1	VP16 counter inconclusive, MCF10A rereplic 15.8µM
CCOC(=O)c1c(NC(=O)CN2CCCCC2)sc(CN(C)C)c1-c1ccccc1	SW480 rereplic 16µM, MCF10A rereplic 26µM
COc1ccc(C(=O)N/N=C/c2ccc(OC)c(COc3c(F)c(F)cc(F)c3F)c2)cc1	RORg inh inconclusive, VP16 counter inconclusive, MCF10A rereplic inconclusive
CCCCCCCCCCCCC(=O)N1CCCC[C@H]1CNC(=O)[C@@H](N)CCCCN	none (no result: KB-3-1 cytotox, SW480 rereplic, KB-V1 MDR tox, MCF10A rereplic)
Cc1ccc(S(=O)(=O)Nc2ccc(C(OC(=O)c3ccccc3[N+](=O)[O-])(C(F)(F)F)C(F)(F)F)cc2)cc1	KB-3-1 cytotox inconclusive, SW480 rereplic inconclusive, KB-V1 MDR tox 3.7µM, MCF10A rereplic inconclusive
CCOC(=O)c1nnc2c(-c3ccc(Cl)cc3)c(C)nn2c1C	KB-V1 MDR tox inconclusive (no result: RORg inh, SW480 rereplic, VP16 counter, MCF10A rereplic)
O=C(NC(=S)Nc1ccc(CN2CCOCC2)cc1)c1ccco1	none
Cc1cccc2c1-c1sc(C(=O)NCc3ccc(Cl)cc3)cc1CO2	none (no result: RORg inh, SW480 rereplic, VP16 counter, MCF10A rereplic)
Cc1cc(C)nc(Sc2nc(Nc3ccccc3)nc(Sc3nc(C)cc(C)n3)n2)n1	KB-3-1 cytotox 21µM, SW480 rereplic inconclusive, KB-V1 MDR tox inconclusive, VP16 counter inconclusive, MCF10A rereplic inconclusive
COc1ccc(/C=C(/NC(=O)c2ccc(Br)o2)C(=O)Nc2cccc(C(=O)O)c2)cc1	none (no result: RORg inh, SW480 rereplic, VP16 counter, MCF10A rereplic)
CC1CCc2nc3sc4c(c3c(N)c2C1)CCCC4 (centres undefined)	KB-3-1 cytotox inconclusive, KB-V1 MDR tox inconclusive, MCF10A rereplic inconclusive
COc1cccc(-c2cc(C(F)(F)F)n3nc(C)c(-c4ccccc4)c3n2)c1	none (no result: RORg inh, SW480 rereplic, VP16 counter, MCF10A rereplic)
O=C(CSC1=Nc2ccccc2C2=NC(Cc3ccccc3)C(=O)N12)Nc1ccccc1F (centres undefined)	none (no result: RORg inh, SW480 rereplic, VP16 counter, MCF10A rereplic)
CCCCC(=O)N(C)c1c(CC)nc2c(OCC(=O)c3ccc(F)cc3)cccn12	none (no result: RORg inh, SW480 rereplic, VP16 counter, MCF10A rereplic)
Cc1ccc(C(=O)NC(=S)Nc2cccc(NC(=O)c3ccccc3)c2)cc1[N+](=O)[O-]	RORg inh 2.5µM, VP16 counter 3.5µM
O=C(c1ccccc1Cl)N1CCCC(c2nc3c(nnn3Cc3ccc(F)cc3F)c(=O)[nH]2)C1 (centres undefined)	none (no result: RORg inh, SW480 rereplic, VP16 counter, MCF10A rereplic)
Fc1ccc(Br)cc1C1C=C(c2ccc(Br)cc2)Nc2ncnn21 (centres undefined)	RORg inh 6.3µM, KB-V1 MDR tox inconclusive, VP16 counter inconclusive
O=C(Nc1ccc2c(c1)nc1n2CCSC1)c1ccco1	RORg inh 2.24µM, VP16 counter 3.16µM
C[N+]1(CC(=O)c2c3ccccc3cc3ccccc23)CCOCC1	none (no result: RORg inh, SW480 rereplic, VP16 counter, MCF10A rereplic)
O=C(NCC(=O)N(CC1CCCO1)C1(C(=O)NC2CCCC2)CCCCC1)c1ccccc1 (centres undefined)	KB-V1 MDR tox 15µM
CC(C)(C)C(=O)Nc1ccc(C(=O)Nc2cccc(Oc3ccc(C(=O)O)c(C(=O)O)c3)c2)cc1	RORg inh inconclusive, VP16 counter 11µM
O=C(Nc1ccc2c(c1)nc1n2CCOC1)c1ccco1	none
COC(=O)C1=C(C)OC(N)=C(C#N)C1c1ccccc1 (centres undefined)	none
O=C1CN(C(=O)c2ccccc2)C(c2ccccc2)c2cc(F)ccc2N1 (centres undefined)	none
Cn1nc([N+](=O)[O-])nc1Oc1ccccc1	KB-V1 MDR tox inconclusive
O=C(C1CCN(S(=O)(=O)c2cccnc2)CC1)N1CCN(c2ccccc2Cl)CC1	KB-V1 MDR tox inconclusive
COc1ccc2c(C)cc(SCC(=O)Nc3ncc(Cl)cc3Cl)nc2c1	KB-V1 MDR tox 18µM
CCC1=C2CC[C@H]3C(=O)NC(=O)[C@H]3[C@H]2[C@@]2(C)C(=NCCc3c[nH]c4ccccc34)OC(=O)N2C1=O	none (no result: KB-3-1 cytotox, SW480 rereplic, KB-V1 MDR tox, MCF10A rereplic)
CC(C)C1=NN2C(=N)CC(=O)N=C2S1	none
CC(=O)c1ccc(-c2nc3ccccc3n2C)o1	none
